This experiment concerns HCC1569. Description: H1.0 immunofluorescence intensity relative to DMSO (% of DMSO); higher = stronger H1.0 induction, active = 140 or more. Particulars: concentration: 10 µM; 24 h. The method, boiled down:
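Treatment: HCC1569 and TDF cells, 800 per well in 384-well plates with RPMI and 10% FBS, were given compounds at 10 µM for 24 h at 37 °C, in triplicate. Readout: after 3.7% formaldehyde fixation, cells were stained with a rabbit anti-H1.0 antibody, an AlexaFluor 647 secondary and DAPI. Reported values are H1.0 nuclear intensity or cell number as percent of the plate control, taken as the median of replicates, with positional smoothing for HCC1569.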
For the compound `CC(C=CC1=C(C)CCCC1(C)C)=CC=CC(C)=CC(=O)Nc1ccc(O)cc1` [Retinoic acid p-hydroxyanilide], the H1.0 immunofluorescence intensity was 185 (active). Regarding `O=c1c(-c2ccc(O)cc2)coc2cc(O)cc(O)c12` [Genistein], the H1.0 immunofluorescence intensity was 97.6 (inactive). Then `O=C(O)CN(CCOCCOCCN(CC(=O)O)CC(=O)O)CC(=O)O`, with 88.9 (inactive); and `CCCc1cc(C(N)=S)ccn1` [Prothionamide], with 103 (inactive). Then `COC(=O)C1C(O)CCC2CN3CCc4c([nH]c5ccccc45)C3CC21` (configuration not stated) [Corynanthine], with 95.3 (inactive); and `COc1cc(C2c3cc4c(cc3C(OC3OC5COC(C)OC5C(O)C3O)C3COC(=O)C23)OCO4)cc(OC)c1O` (configuration not stated) [Etoposide], with 95.1 (inactive); and `CON=C(C(=O)NC1C(=O)N2C(C(=O)O)=C(COC(C)=O)CSC12)c1csc(N)n1` (configuration not stated) [Cefotaxime Acid], with 103 (inactive).
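Further: TDF is a line of transformed human dermal fibroblasts of mesenchymal origin.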
